Data from PubChem BioAssay AID1159580 (chemical genetic matrix, 2015).
Where “and” joins values, the source holds several entries; their conditions need not be identical. Identical values can stand only once. Screen size: about 5,500 compounds; about 2,000 (36%) were called active. Not shown: some 18% with an inconclusive outcome. Cut-off read from the data, not from the text of the source: active = normalized growth mostly below about 0.91 (no sharp cut-off); inconclusive = no clear call, values can overlap the other calls; inactive = mostly above about 0.92. Some of the results follow.

Assay: chemical genetic growth profiling, strain panel (AID 1159580);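 note: tested at 20 µM; growth read once vehicle control cultures reached saturation at 30 °C; 1 = growth at the plate median or of vehicle wells; lower values mean less growth of the strain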
Settings: S. cerevisiae deletion strains, growth OD

Measured: normalized growth

CCN(CC)C(=O)c1cccc(C)c1
inactive: locus YAL013W, strain DEP1, active compounds read low 1 | locus YAL021C, strain ccr4, active compounds read low 1.03 | locus YAL026C, strain drs2, active compounds read low 1.03 | locus YAL030W, strain snc1, active compounds read low 1.04 | locus YBL061C, strain skt5, active compounds read low 1.04 | locus YBR009C, strain hhf1, active compounds read low 1.01 | locus YBR021W, strain FUR4, active compounds read low 1.01 | locus YBR023C, strain chs3, active compounds read low 1.03 | locus YBR171W, strain sec66, active compounds read low 1.04 | locus YBR229C, strain ROT2, active compounds read low 1.01 | locus YBR231C, strain swc5, active compounds read low 1.05 | locus YBR279W, strain paf1, active compounds read low 1.02 | locus YCL011C, strain gbp2, active compounds read low 1.02 | locus YCL016C, strain dcc1, active compounds read low 1.03 | locus YCL029C, strain bik1, active compounds read low 0.992 | locus YCL069W, strain vba3, active compounds read low 1.04 | locus YCR088W, strain abp1, active compounds read low 1.04 | locus YDL005C, strain med2, active compounds read low 1.03 | locus YDL035C, strain GPR1, active compounds read low 1 | locus YDL040C, strain nat1, active compounds read low 1.03 | locus YDL074C, strain BRE1, active compounds read low 1.02 | locus YDL101C, strain DUN1, active compounds read low 0.999 | locus YDL134C, strain PPH21, active compounds read low 1.01 | locus YDL185W, strain tfp1, active compounds read low 0.957 | locus YDL192W, strain arf1, active compounds read low 0.996 | locus YDR001C, strain nth1, active compounds read low 1.03 | locus YDR069C, strain doa4, active compounds read low 1.02 | locus YDR101C, strain arx1, active compounds read low 1 | locus YDR137W, strain rgp1, active compounds read low 1.04 | locus YDR150W, strain NUM1, active compounds read low 0.981 | locus YDR159W, strain sac3, active compounds read low 1.05 | locus YDR162C, strain NBP2, active compounds read low 0.972 | locus YDR195W, strain ref2 1.11 | locus YDR297W, strain sur2, active compounds read low 1.03 | locus YDR318W, strain mcm21, active compounds read low 1 | locus YDR334W, strain swr1, active compounds read low 1.03 | locus YDR335W, strain msn5, active compounds read low 1.03 | locus YDR388W, active compounds read low 1.01 | locus YDR392W, strain spt3, active compounds read low 1.05 | locus YDR502C, strain sam2, active compounds read low 0.994 | locus YEL003W, strain gim4, active compounds read low 1.02 | locus YEL037C, strain rad23, active compounds read low 1.04 | locus YEL061C, strain CIN8 (second series), active compounds read low 1.02 | locus YEL061C, strain CIN8, active compounds read low 1.01 | locus YER015W, strain faa2, active compounds read low 1.03 | locus YER016W, strain bim1, active compounds read low 1.02 | locus YER110C, active compounds read low 1.01 | locus YER111C, strain swi4, active compounds read low 1.05 | locus YER155C, strain BEM2 (second series), active compounds read low 1.07 | locus YER155C, strain BEM2, active compounds read low 1.01 | locus YER167W, strain BCK2, active compounds read low 1.03 | locus YFR010W, strain ubp6, active compounds read low 1.03 | locus YGL078C, strain dbp3, active compounds read low 0.997 | locus YGL086W, strain mad1, active compounds read low 1 | locus YGL167C, strain pmr1, active compounds read low 1.03 | locus YGL173C, strain kem1, active compounds read low 1.01 | locus YGL227W, strain vid30, active compounds read low 1.04 | locus YGL240W, strain doc1, active compounds read low 1.03 | locus YGL248W, strain PDE1, active compounds read low 1.01 | locus YGL253W, strain hxk2, active compounds read low 1.02 | locus YGR078C, strain PAC10, active compounds read low 0.98 | locus YGR135W, strain pre9, active compounds read low 0.982 | locus YGR229C, strain SMI1, active compounds read low 1.01 | locus YGR252W, strain gcn5, active compounds read low 0.98 | locus YHR013C, strain ard1, active compounds read low 1.1 | locus YHR027C, strain rpn1, active compounds read low 1.02 | locus YHR030C, strain SLT2, active compounds read low 1.01 and 0.932 | locus YHR079C, strain IRE1 (second series), active compounds read low 1 | locus YHR079C, strain IRE1, active compounds read low 0.977 | locus YHR094C, strain hxt1, active compounds read low 0.997 | locus YHR129C, strain ARP1, active compounds read low 1.02 | locus YHR142W, strain chs7, active compounds read low 1.02 | locus YHR200W, strain rpn10, active compounds read low 0.998 | locus YIL066C, strain RNR3, active compounds read low 0.998 | locus YIL073C, strain SPO22, active compounds read low 0.97 | locus YIL125W, strain kgd1, active compounds read low 1 | locus YIR030C, strain dcg1, active compounds read low 0.996 | locus YJL092W, strain hpr5, active compounds read low 1.03 | locus YJL095W, strain BCK1 (second series), active compounds read low 1.04 | locus YJL095W, strain BCK1, active compounds read low 1.04 and 0.974 | locus YJL115W, strain asf1, active compounds read low 1.06 | locus YJL129C, strain trk1, active compounds read low 1.08 | locus YJL134W, strain LCB3, active compounds read low 1 | locus YJL154C, strain vps35, active compounds read low 1.03 | locus YJL164C, strain tpk1, active compounds read low 1.02 | locus YJL166W, strain qcr8, active compounds read low 1.02 | locus YJL168C, strain set2, active compounds read low 1 | locus YJL187C, strain SWE1 (second series), active compounds read low 0.994 | locus YJR043C, strain POL32, active compounds read low 0.999 | locus YJR066W, strain TOR1, active compounds read low 0.942 | locus YJR075W, strain HOC1, active compounds read low 1.02
